A selection: hits, their analogues and other compounds. The true share with any hit is near 1.6%.
GC-A act – GC-A (human) enzyme activation. P16066. HEK293 GC-A cells, cGMP TR-FRET, EC30 ANP; 0% at EC30 ANP, 100% saturating ANP. activation, % at 10 µM. 370,000 compounds, 0.14% hits. AID 1671463; in the data active = activation above about 40%
Rev-erbA mod – modulates human Rev-erb alpha binding to DNA; Rev-erbα–FITC-DNA binding, fluorescence polarization, 90 min; 370,000 compounds, 0.79% hits; AID 1259318; P20393; activity, % at 10 µM;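 active = activity above about 14%, limit read from the data; passing the limit was not always enough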;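 note: 0% = DMSO wells with 35 nM protein and 100% = DMSO wells with 750 nM protein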
PG9 binder – PG9 antibody binding by small molecule; AID 624416; inhibition, % at 6.7 µM; TR-FRET gp120-PG9 antibody binding; 360,000 compounds, 0.43% hits; in the data active = inhibition above about 8.5%
V-ATPase pHluor – yeast V-ATPase proton transport regulation by pHLuorin; S. cerevisiae, pHLuorin cytosolic pH fluorescence; response, % at 10 µM; 350,000 compounds, 0.37% hits; in the data active = response mostly above about 7.3%, no sharp cut-off; inactive = mostly below about 5.4%; note: actives read high
GC-B act – GC-B (human) receptor activation | P20594 | HEK293-GC-B cells, CNP EC30, cGMP TR-FRET; 0% at EC30 CNP, 100% saturating CNP | activation, % at 10 µM | 370,000 compounds, 0.11% hits;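 active = activation at 10 µM reaching about 35% in either raw or pattern-adjusted values, limit read from the data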
PG9 binder conf – confirmation of small molecules binding HIV-1 gp120 antibody PG9 | shares compounds with PG9 binder | TR-FRET PG9 antibody binding, biochemical | inhibition, % at 6.7 µM | 1,500 compounds, 90% hits; in the data active = inhibition above about 9%
PGV04 Ab binding – PGV04 control antibody binding, counter-screen; inhibition, % at 6.7 µM; TR-FRET PGV04 antibody-gp120 binding, biochemical; shares compounds with PG9 binder; 1,500 compounds, 95% hits; in the data active = inhibition above about 9.5%
PG9 binder DR – small molecules binding HIV-1 gp120 antibody PG9. shares compounds with PG9 binder. TR-FRET PG9 antibody-gp120 binding inhibition. IC50, µM. 95 tested, under 10 active. AID 651848; in the data active = IC50 below about 10 µM
PGV04 DR counter – binds control antibody PGV04 in PG9 counter-screen; shares compounds with PG9 binder; TR-FRET binding to control antibody PGV04; IC50, µM; 95 compounds, 20% hits; AID 651937
PG126 binding DR – counter-screen for PG9 binders: binding to control antibody PG126. AID 651939. 95 compounds, 20% hits. IC50, µM. TR-FRET binding to antibody PG126, counterscreen. shares compounds with PG9 binder
Rev-erbA confirm – Rev-erb alpha (human) modulation, hit confirmation; shares compounds with Rev-erbA mod; Rev-erb alpha FITC-DNA binding, fluorescence polarization, 90 min; activation, % at 25 µM; 3,000 compounds, 61% hits; AID 1259319;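 active = activation at or above a set limit, or at least 3 SD above the negative control mean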;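 note: 0% = 35 nM protein with DMSO and 100% = 750 nM protein high control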
RORg DNA counter – counter-screen for Rev-erb alpha modulators: RORgamma DNA binding. shares compounds with Rev-erbA mod. purified RORgamma protein-FITC-DNA binding, fluorescence polarization. IC50, µM. 910 compounds, 8% hits. AID 1259320;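 active = Compounds whose fitted half-maximal concentration for disrupting protein-DNA binding is below 10 micromolar; the record names Rev-erb in its text, so the target is in doubt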
* marks the source's active call; other numbers are inactive results; i = inactive; / = not tested or not shown. Cut-off read from the data, not from the text of the source, unless noted: active = IC50 below about 9 µM; inactive = the rest.

SMILES	GC-A act	Rev-erbA mod	PG9 binder	V-ATPase pHluor	GC-B act	PG9 binder conf	PGV04 Ab binding	Rev-erbA confirm	others
O=C(COC(=O)c1sc2ccccc2c1Cl)Nc1ncc(Cl)cc1Cl	2	52*	21*	-1	2	22*	45*	36*	RORg DNA counter=>40
O=c1c2ccccc2c(-c2ccc(O)cc2)nn1-c1cccc(C(F)(F)F)c1	5	3	0	2	9	/	/	/
Cc1sc2ncnc(N3CCC(C(=O)Nc4ccc(C#N)cc4)CC3)c2c1C	8	27*	15*	-2	0	16*	10*	19*	PG9 binder DR=>67;PGV04 DR counter=8.4*;PG126 binding DR=8.7*
COC(=O)Cn1c(=NC(=O)c2ccc(OC)cc2)sc2cc(OC)ccc21	11	34*	64*	-4	14	49*	60*	-3
CCN=C1SC(CC(=O)NC(N)=O)C(=O)N1CC (stereo unspecified)	2	-2	0	2	-1	/	/	/
COc1ccc(NC(=O)NNC(=O)COc2ccc3cc(Br)ccc3c2)c(OC)c1	5	118*	61*	-3	-6	63*	74*	111*	RORg DNA counter=>40
Cc1cc(C)c(C#N)c(SCCS(=O)(=O)Cc2ccc(Cl)cc2)n1	5	36*	11*	1	-17	22*	31*	18*
CSc1nc2nc(-c3cccs3)cc(C(F)(F)F)c2c(=O)[nH]1	1	1	2	6	5	/	/	/
COC(=O)c1cc(-c2ccc(-c3ccccc3)c(F)c2)c(=O)n2c1CCC2	3	8	/	/	-6	/	/	/
Cc1ccc(NC(=S)Nc2nc(CC(=O)Nc3ccccc3)cs2)cc1	5	101*	16*	1	-7	11*	9.7*	91*	PG9 binder DR=>67;PGV04 DR counter=i;PG126 binding DR=i;RORg DNA counter=>40
Cc1c(-c2ccc(Cl)cc2)oc(=O)c2c(N)n(-c3ccccc3)nc12	-12	49*	36*	5	-4	31*	39*	49*	RORg DNA counter=>40
CN(C)c1cc(-c2ccc(Cl)cc2)oc(=O)c1Cl	3	-4	-2	-3	6	/	/	/
NC(=O)c1cc[n+](CC2=C(C(=O)O)N3C(=O)[C@H](NC(=O)C(c4ccccc4)S(=O)(=O)[O-])C3SC2)cc1 (stereo partly specified)	/	3	/	/	/	/	/	/
COc1ccc2cc(C#N)c(SCC(=O)NNC(=O)Cc3ccccc3)nc2c1	-9	38*	27*	1	-13	24*	52*	12
CCc1nc(SCC(=O)Nc2ccc3c(c2)OCCO3)c2oc3ccccc3c2n1	11	172*	50*	7	4	68*	83*	169*	RORg DNA counter=i
CCOc1ccc(CCNC(=O)C2CCCCC2)cc1OCC	-2	-2	/	/	2	/	/	/
CCCCCCC(=O)NC1CCCCN(Cc2ccccc2C)C1=O (stereo unspecified)	3	3	/	/	1	/	/	/
O=c1oc(-c2ccccc2F)nc2scc(-c3ccccc3)c12	12	3	-1	3	-8	/	/	/
CS(=O)(=O)N(CC(=O)Nc1ccccc1C(=O)N1CCOCC1)c1cccc(F)c1	7	2	0	-1	3	/	/	/
Cc1nc2sc(C(=O)NCc3nccs3)c(N)c2c(C)c1Cl	11	24	/	/	6	/	/	/
CN(CC(=O)Nc1ccccc1Cl)C(=O)C1CCN(C(=O)c2ccc(Cl)cc2)CC1	3	1	0	-3	1	/	/	/
CCOc1ccc(CCNC(=O)c2cc(-c3ccccc3)c(N3CCOCC3)s2)cc1OC	-2	5	/	/	11	/	/	/
CCOC(=O)c1cc2sc(C)cc2n1CC(=O)NCCc1ccccc1	-4	32*	55*	-7	5	49*	53*	13
O=C(COc1ccc2ccccc2c1Br)NNC(=O)Nc1ccccc1	0	281*	37*	12	-3	41*	48*	381*	RORg DNA counter=4*
COc1ccc(-n2nc(C(=O)NCC(=O)NCc3ccc(F)cc3)c3ccccc3c2=O)cc1OC	-2	54*	28*	0	-3	34*	49*	39*	RORg DNA counter=>40
SMILES	GC-A act	Rev-erbA mod	PG9 binder	V-ATPase pHluor	GC-B act	PG9 binder conf	PGV04 Ab binding	Rev-erbA confirm	others
O=C(O)CSc1nc2ccccc2nc1Cc1ccccc1F	23	22*	10*	-2	6	16*	27*	12
CC(C)(C)N1Cc2nnn(CC3CCCCC3)c2-c2cc(F)ccc2S1(=O)=O	-7	-1	/	/	-1	/	/	/
c1ccc2cc3[nH]c(CNc4nc(N5CCOCC5)nc5c4ncn5-c4ccsc4)nc3cc2c1	-6	0	/	/	1	/	/	/
Cn1c(-c2ccc(C=O)s2)nc2c3ccccc3c3ccccc3c21	1	135*	8.9*	-35	-17	6	8	114*
O=C(Cn1c(=O)c2cccn2c2ccccc21)NCCc1ccc(Cl)cc1	0	66*	36*	-4	-2	40*	43*	27*
OC[C@H]1OC([S-])[C@H](O)[C@@H](O)[C@@H]1O.[Au+] (stereo partly specified)	/	-30	/	/	/	/	/	/
O=C(NCC1CCCO1)c1cc(-c2ccccc2)nc2ccc(Br)cc12 (stereo unspecified)	7	33*	15*	-6	2	19*	25*	26*
O=C(c1cscn1)N1CCC(Oc2cccnc2)CC1	4	4	/	/	-4	/	/	/
O=C(Cc1n[nH]c(=O)c2ccccc12)OCC(=O)c1ccc(F)cc1	2	7	1	-1	3	/	/	/
COc1ccc(-c2ccc(-c3noc(-c4ccc(OC)c(OC)c4)n3)c(OC)n2)cc1	-2	10	-1	/	4	/	/	/
Cc1ccc(CNc2ncnc3cc(Cl)ccc23)cc1	10	1	0	0	5	/	/	/

Assay outcomes deposited in PubChem by several laboratories.
